Active and inactive are the calls of the source. Rule for the calls: active = hit-call score of the fitted dose curve at least 0.9, where 1 is the maximum; inactive = score below 0.9.
Experiments:
[1] = molecular target: Bile acid receptor (Homo sapiens) (UniProt Q96RI1); assay: ATG_IR1_CIS: Attagene CIS-FACTORIAL HepG2 Assay for human Nuclear Receptor Subfamily 1 Group H Member 4 (NR1H4), IR1 submotif (AID 2282946); conditions: IR1 reporter transcription, actives raise or lower the signal
How it was run: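 Transient MRTU transfection, HepG2; 24 h dosing; RNA → RT-PCR → 6-FAM primer extension → HpaI digest → capillary electrophoresis fluorescence. Gain/loss of signal fitted relative to DMSO.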

[2] = ATG_GRE_CIS: Attagene CIS-FACTORIAL HepG2 Assay for human Glucocorticoid Response Elements (GRE) (AID 2282947); conditions: HepG2 GRE cis-reporter, Attagene multiplex mRNA; actives raise or lower the signal
How it was run: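 Following 24 h chemical exposure of transiently transfected HepG2 cells, total RNA was reverse-transcribed and reporter cDNA amplified, fluorescently labelled and sized by capillary electrophoresis. Signal gain or loss was fitted relative to DMSO vehicle.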

[3] = ATG_ISRE_CIS: Attagene CIS-FACTORIAL HepG2 Assay for human Interferon Regulatory Factor 1 (IRF1) binding to an Interferon-Stimulated Response Element (ISRE) (AID 2282948); conditions: HepG2 ISRE cis-reporter (Attagene), mRNA transcription readout; actives raise or lower the signal
How it was run: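 Transfected HepG2 (multiple reporter transcription units, cis elements) dosed 24 h. RNA → oligo(dT) RT → PCR → 6-FAM primer extension → HpaI → CE. DMSO = negative control/baseline.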

[4] = ATG_M_32_CIS: Attagene CIS-FACTORIAL HepG2 Assay for M32 Transcription Factor (Internal Marker) (AID 2282949); conditions: HepG2 Attagene cis-factorial M32 reporter, mRNA; actives raise or lower the signal;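 note: background control marker of the multiplexed CIS panel rather than a real target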
How it was run: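 HepG2 cells transiently transfected with multiplexed cis-regulated reporter units, dosed 24 h. Reporter mRNA quantified by RT-PCR, 6-FAM labelling, HpaI digestion and capillary electrophoresis; bidirectional fit vs DMSO.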

[5] = ATG_M_06_CIS: Attagene CIS-FACTORIAL HepG2 Assay for M06 Transcription Factor (Internal Marker) (AID 2282950); conditions: HepG2 Attagene CIS-FACTORIAL M06 internal marker reporter; actives raise or lower the signal
How it was run: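 One of many multiplexed endpoints: HepG2 reporter mRNA after 24 h dosing, detected by RT-PCR and capillary electrophoresis fluorescence; gain or loss of signal analysed against DMSO.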

[6] = molecular target: Hypoxia-inducible factor 1-alpha (Homo sapiens) (UniProt Q16665); assay: ATG_HIF1a_CIS: Attagene CIS-FACTORIAL HepG2 Assay for human Hypoxia Inducible Factor 1 (HIF1A) (AID 2282951); conditions: HepG2 Attagene cis-factorial HIF1a reporter transcription; actives raise or lower the signal
How it was run: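 Activity is fitted in both directions relative to DMSO. Reporter transcripts are read by RT-PCR, fluorescent primer extension and capillary electrophoresis after 24 h chemical treatment. The cells are HepG2 carrying transiently transfected cis-element-driven reporter units responding to endogenous factors.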

[7] = molecular target: Hepatocyte nuclear factor 6 (Homo sapiens) (UniProt Q9UBC0); assay: ATG_HNF6_CIS: Attagene CIS-FACTORIAL HepG2 Assay for human Hepatocyte Nuclear Factor 6 (HNF6) (AID 2282952); conditions: HepG2 Attagene cis-factorial HNF6 reporter transcription; actives raise or lower the signal
How it was run: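 Transiently transfected HepG2 cells expressing cis-regulated reporter transcription units were exposed to chemical for 24 h in a 24-well format. Reporter transcript abundance was determined by fluorescence capillary electrophoresis.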

[8] = molecular target: Heat shock factor protein 1 (Homo sapiens) (UniProt Q00613); assay: ATG_HSE_CIS: Attagene CIS-FACTORIAL HepG2 Assay for human Heat Shock Transcription Factor 1 (HSE) (AID 2282953); conditions: HepG2 HSE cis-reporter, Attagene RNA transcription; actives raise or lower the signal
How it was run: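 Using HepG2 with transfected cis-driven reporter constructs, compound effects on endogenous factor activity are scored as reporter mRNA change at 24 h. Detection: RT-PCR, HpaI digestion, capillary electrophoresis; bidirectional fitting to DMSO.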

[9] = ATG_MRE_CIS: Attagene CIS-FACTORIAL HepG2 Assay for human Metal Responsive Element (MRE) (AID 2282954); conditions: HepG2 MRE cis-reporter transcription, Attagene multiplex; actives raise or lower the signal
How it was run: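 Step one: transfect HepG2 with cis-regulated reporter units. Step two: dose 24 h. Step three: isolate RNA, RT-PCR, 6-FAM label, HpaI digest, capillary electrophoresis. Fit bidirectionally to DMSO.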

[10] = ATG_PBREM_CIS: Attagene CIS-FACTORIAL HepG2 Assay for human Phenobarbital-responsive Enhancer Module (PBREM) (AID 2282955); conditions: HepG2 PBREM cis-reporter, Attagene multiplexed transcription; actives raise or lower the signal
How it was run: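 Endogenous transcription factor activity was read from reporter transcripts in transiently transfected human HepG2 liver cells after 24 h dosing. RT-PCR products were fluorescently labelled, HpaI-cut and sized by capillary electrophoresis; activity fitted bidirectionally against DMSO baseline.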

[11] = molecular target: Paired box protein Pax-6 (Homo sapiens) (UniProt P26367); assay: ATG_Pax6_CIS: Attagene CIS-FACTORIAL HepG2 Assay for human Paired Box 6 (PAX6) (AID 2282956); conditions: HepG2 CIS-FACTORIAL PAX6 reporter transcription, RNA readout; actives raise or lower the signal
How it was run: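 Transient MRTU transfection of HepG2 → compound exposure 24 h → TriZol RNA, oligo(dT) RT → PCR, 6-FAM primer extension, HpaI cut → capillary electrophoresis; activity fitted both directions against DMSO.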

[12] = ATG_PXRE_CIS: Attagene CIS-FACTORIAL HepG2 Assay for human Pregnane X Receptor Element (PXRE) (AID 2282957); conditions: HepG2 Attagene CIS-FACTORIAL PXRE reporter, mRNA; actives raise or lower the signal
How it was run: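 Cis-element reporter mRNA in human hepatoma HepG2 cells is measured 24 h post-dosing by RT-PCR, primer-extension labeling and capillary electrophoresis; gain or loss of signal is fitted relative to DMSO.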

[13] = ATG_PPRE_CIS: Attagene CIS-FACTORIAL HepG2 Assay for human Peroxisome Proliferator-activated Response Element (PPRE) (AID 2282958); conditions: HepG2 PPRE cis-element reporter, Attagene transcription factor profiling; actives raise or lower the signal
How it was run: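 Endogenous PPRE-driven transcription is measured in HepG2 cells carrying transfected multi-reporter constructs. Reporter transcripts are quantified by RT-PCR, HpaI digestion and capillary electrophoresis 24 h after dosing. DMSO baseline, bidirectional fit.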

[14] = ATG_RORE_CIS: Attagene CIS-FACTORIAL HepG2 Assay for human RAR-related Orphan Receptor Element (RORE) (AID 2282959); conditions: HepG2 Attagene cis-factorial RORE reporter, mRNA; actives raise or lower the signal
How it was run: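 RORE reporter transcripts reflecting endogenous factor activity were read after 24 h compound exposure of transfected HepG2 cells, using reverse transcription, PCR, fluorescent labelling and capillary electrophoresis sizing. Gain or loss fitted against DMSO.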

[15] = ATG_Sox_CIS: Attagene CIS-FACTORIAL HepG2 Assay for human SRY-box transcription factor (SOX) (AID 2282960); conditions: HepG2 Attagene cis-factorial SOX reporter, mRNA; actives raise or lower the signal
How it was run: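 Reporter transcripts, measured by RT-PCR and capillary electrophoresis of labelled fragments, report endogenous SOX transcription factor activity. Transiently transfected human HepG2 cells receive chemical for 24 h; changes in either direction are fitted relative to DMSO.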

[16] = molecular target: Transcription factor Sp1 (Homo sapiens) (UniProt P08047); assay: ATG_Sp1_CIS: Attagene CIS-FACTORIAL HepG2 Assay for human Specificity Protein 1 (Sp1) (AID 2282961); conditions: HepG2 Sp1 cis-reporter transcription, actives raise or lower the signal
How it was run: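 Read-out is reporter transcript level, measured by RT-PCR and fluorescent capillary electrophoresis after 24 h chemical treatment. System: transiently transfected HepG2 cells reporting endogenous transcription factor activity; gain or loss fitted against DMSO baseline.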

[17] = ATG_SREBP_CIS: Attagene CIS-FACTORIAL HepG2 Assay for human Sterol Regulatory Element Binding (SREBP) (AID 2282962); conditions: HepG2 Attagene cis-factorial SREBP reporter, mRNA; actives raise or lower the signal
How it was run: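 Transfected HepG2 (cis-regulated reporter library, endogenous TFs) → compound 24 h → total RNA → oligo(dT) RT → reporter-specific PCR → FAM primer extension, HpaI cut → CE fluorescence. Fit bidirectional vs DMSO.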

[18] = molecular target: Signal transducer and activator of transcription 3 (Homo sapiens) (UniProt P40763); assay: ATG_STAT3_CIS: Attagene CIS-FACTORIAL HepG2 Assay for human Signal Transducer and Activator of Transcription 3 (STAT3) (AID 2282963); conditions: HepG2, Attagene cis-factorial STAT3 reporter transcription; actives raise or lower the signal
How it was run: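 Transcript-level reporter assay. HepG2 transient MRTU transfection, 24 h exposure, fluorescence detection after RT-PCR and CE; DMSO baseline.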

[19] = ATG_TA_CIS: Attagene CIS-FACTORIAL HepG2 Assay for human TA Basal Promoter (AID 2282964); conditions: HepG2 Attagene CIS-factorial TA basal promoter reporter; actives raise or lower the signal
How it was run: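 Transient MRTU transfection of HepG2 preceded 24 h compound exposure. Reporter mRNA levels were then read by RT-PCR with capillary electrophoresis, and this background-control endpoint was fitted bidirectionally to DMSO.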

Measured: AC50

Transcription factor Sp1 (Homo sapiens), sequence (P08047 whole entry, looked up): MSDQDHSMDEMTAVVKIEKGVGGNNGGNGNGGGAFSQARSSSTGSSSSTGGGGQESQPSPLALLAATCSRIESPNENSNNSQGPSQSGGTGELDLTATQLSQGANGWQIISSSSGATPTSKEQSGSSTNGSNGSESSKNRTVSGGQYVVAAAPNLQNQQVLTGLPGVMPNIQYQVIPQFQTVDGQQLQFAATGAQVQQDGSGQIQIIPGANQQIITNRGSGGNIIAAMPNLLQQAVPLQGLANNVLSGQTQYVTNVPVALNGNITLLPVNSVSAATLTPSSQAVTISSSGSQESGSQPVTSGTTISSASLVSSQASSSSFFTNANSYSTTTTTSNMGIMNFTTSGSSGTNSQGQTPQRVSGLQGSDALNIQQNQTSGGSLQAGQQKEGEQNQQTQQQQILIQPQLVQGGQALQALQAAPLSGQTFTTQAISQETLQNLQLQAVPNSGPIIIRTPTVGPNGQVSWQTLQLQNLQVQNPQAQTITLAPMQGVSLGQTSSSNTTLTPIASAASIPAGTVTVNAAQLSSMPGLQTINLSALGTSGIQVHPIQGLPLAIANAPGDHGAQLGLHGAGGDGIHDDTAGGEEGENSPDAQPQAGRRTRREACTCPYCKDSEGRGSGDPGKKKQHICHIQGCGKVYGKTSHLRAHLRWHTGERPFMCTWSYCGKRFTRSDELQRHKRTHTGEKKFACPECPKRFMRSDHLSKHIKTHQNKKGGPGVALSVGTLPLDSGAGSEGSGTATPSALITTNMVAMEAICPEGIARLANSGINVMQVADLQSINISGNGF
Hypoxia-inducible factor 1-alpha (Homo sapiens), sequence (Q16665 whole entry, looked up): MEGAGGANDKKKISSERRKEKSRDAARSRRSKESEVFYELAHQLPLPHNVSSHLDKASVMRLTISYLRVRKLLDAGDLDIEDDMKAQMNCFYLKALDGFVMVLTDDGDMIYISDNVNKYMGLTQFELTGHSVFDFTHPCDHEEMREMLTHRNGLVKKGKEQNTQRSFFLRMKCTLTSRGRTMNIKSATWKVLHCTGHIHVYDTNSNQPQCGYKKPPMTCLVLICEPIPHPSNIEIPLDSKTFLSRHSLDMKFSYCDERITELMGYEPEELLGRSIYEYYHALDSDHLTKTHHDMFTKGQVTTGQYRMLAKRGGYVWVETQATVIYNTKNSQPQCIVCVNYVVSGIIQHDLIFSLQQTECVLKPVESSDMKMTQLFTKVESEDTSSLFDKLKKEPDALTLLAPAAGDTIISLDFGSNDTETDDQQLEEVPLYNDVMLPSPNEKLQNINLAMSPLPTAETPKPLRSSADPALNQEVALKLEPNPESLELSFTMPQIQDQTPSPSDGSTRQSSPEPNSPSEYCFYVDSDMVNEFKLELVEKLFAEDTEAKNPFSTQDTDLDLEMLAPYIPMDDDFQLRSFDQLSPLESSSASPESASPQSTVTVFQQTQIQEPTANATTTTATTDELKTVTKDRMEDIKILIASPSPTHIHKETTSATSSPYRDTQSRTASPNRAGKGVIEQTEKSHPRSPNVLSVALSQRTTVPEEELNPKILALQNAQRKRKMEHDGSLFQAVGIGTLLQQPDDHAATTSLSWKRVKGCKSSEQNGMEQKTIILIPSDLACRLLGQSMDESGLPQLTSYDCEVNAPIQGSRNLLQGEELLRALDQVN
Heat shock factor protein 1 (Homo sapiens), sequence (Q00613 whole entry, looked up): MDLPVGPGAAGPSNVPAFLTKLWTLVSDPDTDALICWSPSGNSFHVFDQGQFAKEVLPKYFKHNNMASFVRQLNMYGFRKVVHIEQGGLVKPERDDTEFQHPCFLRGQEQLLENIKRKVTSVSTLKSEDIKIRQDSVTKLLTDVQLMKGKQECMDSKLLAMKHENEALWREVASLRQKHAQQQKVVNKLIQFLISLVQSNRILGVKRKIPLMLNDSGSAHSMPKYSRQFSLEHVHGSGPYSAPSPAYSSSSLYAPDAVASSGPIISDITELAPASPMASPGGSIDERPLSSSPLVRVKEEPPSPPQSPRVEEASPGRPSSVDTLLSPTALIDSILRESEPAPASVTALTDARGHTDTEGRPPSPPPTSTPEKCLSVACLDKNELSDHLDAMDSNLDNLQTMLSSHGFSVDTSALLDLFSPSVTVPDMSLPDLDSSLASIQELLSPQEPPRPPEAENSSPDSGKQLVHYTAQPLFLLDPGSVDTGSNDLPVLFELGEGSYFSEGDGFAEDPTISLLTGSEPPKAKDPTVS
Signal transducer and activator of transcription 3 (Homo sapiens), sequence (P40763 whole entry, looked up): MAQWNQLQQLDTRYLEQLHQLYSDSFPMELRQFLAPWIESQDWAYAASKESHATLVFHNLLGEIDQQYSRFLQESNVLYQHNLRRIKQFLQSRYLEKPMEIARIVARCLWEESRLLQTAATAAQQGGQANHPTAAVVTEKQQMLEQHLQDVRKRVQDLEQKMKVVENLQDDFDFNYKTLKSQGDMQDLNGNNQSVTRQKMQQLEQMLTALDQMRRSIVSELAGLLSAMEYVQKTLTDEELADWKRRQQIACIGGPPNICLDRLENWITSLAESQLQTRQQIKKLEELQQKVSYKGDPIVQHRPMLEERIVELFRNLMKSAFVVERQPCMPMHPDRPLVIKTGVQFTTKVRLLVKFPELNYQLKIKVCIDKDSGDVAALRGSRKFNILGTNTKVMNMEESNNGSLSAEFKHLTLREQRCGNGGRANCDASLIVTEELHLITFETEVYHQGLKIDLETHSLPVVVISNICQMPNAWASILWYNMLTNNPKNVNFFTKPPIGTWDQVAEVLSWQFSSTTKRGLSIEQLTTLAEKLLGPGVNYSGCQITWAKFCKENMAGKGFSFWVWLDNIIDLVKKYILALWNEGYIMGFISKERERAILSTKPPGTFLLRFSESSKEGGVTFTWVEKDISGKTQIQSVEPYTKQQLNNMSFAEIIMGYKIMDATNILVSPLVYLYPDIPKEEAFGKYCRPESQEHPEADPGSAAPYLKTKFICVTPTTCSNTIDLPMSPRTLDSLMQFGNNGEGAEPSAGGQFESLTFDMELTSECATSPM
Bile acid receptor (Homo sapiens), sequence (Q96RI1 whole entry, looked up): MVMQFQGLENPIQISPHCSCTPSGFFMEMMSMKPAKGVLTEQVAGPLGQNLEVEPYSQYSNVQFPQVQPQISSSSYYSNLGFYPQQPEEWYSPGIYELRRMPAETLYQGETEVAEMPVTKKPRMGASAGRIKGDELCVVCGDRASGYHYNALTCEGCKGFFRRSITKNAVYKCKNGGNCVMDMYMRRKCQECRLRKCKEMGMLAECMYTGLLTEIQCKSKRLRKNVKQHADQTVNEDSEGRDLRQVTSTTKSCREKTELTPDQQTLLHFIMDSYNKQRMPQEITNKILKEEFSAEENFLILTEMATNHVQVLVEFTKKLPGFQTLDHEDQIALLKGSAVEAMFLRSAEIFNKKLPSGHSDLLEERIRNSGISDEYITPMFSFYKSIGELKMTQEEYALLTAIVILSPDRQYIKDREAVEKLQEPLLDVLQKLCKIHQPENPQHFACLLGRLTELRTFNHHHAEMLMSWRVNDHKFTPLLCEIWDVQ
Hepatocyte nuclear factor 6 (Homo sapiens), sequence (Q9UBC0 whole entry, looked up): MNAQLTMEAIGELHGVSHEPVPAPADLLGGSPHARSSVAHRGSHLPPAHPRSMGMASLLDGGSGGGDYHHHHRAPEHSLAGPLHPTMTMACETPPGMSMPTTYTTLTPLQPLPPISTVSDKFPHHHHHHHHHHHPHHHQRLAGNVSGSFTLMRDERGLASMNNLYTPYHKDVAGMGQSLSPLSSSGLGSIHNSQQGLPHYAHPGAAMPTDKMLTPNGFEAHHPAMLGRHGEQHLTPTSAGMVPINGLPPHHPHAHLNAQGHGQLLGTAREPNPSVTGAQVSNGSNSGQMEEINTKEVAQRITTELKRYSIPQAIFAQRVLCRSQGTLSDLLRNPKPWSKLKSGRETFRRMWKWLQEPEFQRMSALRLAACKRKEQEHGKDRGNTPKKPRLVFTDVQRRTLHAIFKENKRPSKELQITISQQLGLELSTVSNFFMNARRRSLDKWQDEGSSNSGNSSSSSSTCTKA
Paired box protein Pax-6 (Homo sapiens), sequence (P26367 whole entry, looked up): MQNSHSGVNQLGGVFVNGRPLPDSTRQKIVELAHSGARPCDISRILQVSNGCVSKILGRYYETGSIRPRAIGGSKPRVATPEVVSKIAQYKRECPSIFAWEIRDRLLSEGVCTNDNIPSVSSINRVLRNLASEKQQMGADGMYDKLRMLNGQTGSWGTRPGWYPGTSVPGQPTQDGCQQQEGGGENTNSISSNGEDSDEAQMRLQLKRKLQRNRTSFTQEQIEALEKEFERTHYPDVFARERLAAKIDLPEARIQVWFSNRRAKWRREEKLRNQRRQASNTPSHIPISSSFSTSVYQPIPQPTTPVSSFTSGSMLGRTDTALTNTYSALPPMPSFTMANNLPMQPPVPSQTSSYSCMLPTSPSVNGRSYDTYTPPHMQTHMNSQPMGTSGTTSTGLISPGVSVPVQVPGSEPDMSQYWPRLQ

CC1=CCC(=O)O1
active: [12] 26.7 µM
inactive: all other assays above

COC(F)(C(F)F)C(F)(F)F (centres undefined)
not listed: [3] | [19]
inactive: all other assays above

CN(C(=O)C(F)(F)C(F)(F)C(F)(F)F)[Si](C)(C)C
not listed: [9]
inactive: all other assays above

CCCCOC(=O)C(C)O (centres undefined)
inactive: all assays above

CO[Si](C)(CCC(F)(F)C(F)(F)C(F)(F)C(F)(F)C(F)(F)C(F)(F)F)OC
inactive: all assays above

CSc1ccc(O)cc1C
active: [12] 44.3 µM
not listed: [3] | [6]
inactive: all other assays above

CCCCCCCC/C=C\CCCCCCCC(=O)OCC(O)CO (centres undefined)
not listed: [6]
inactive: all other assays above

NCC(F)(F)C(F)(F)C(F)(F)C(F)(F)C(F)(F)C(F)(F)F
not listed: [11]
inactive: all other assays above

CCCCCCCCCCCCCC[P+](CCCC)(CCCC)CCCC
active: [8] 0.82 µM | [9] 0.871 µM | [11] 0.81 µM | [16] 0.969 µM | [17] 1.24 µM
inactive: all other assays above

COc1ccccc1C=O
active: [6] 27.7 µM
not listed: [9]
inactive: all other assays above

CCN(CC)c1ccc(C=O)c(O)c1
active: [14] 38.1 µM
not listed: [3] | [9] | [11] | [19]
inactive: all other assays above

O=C(O)C(F)(F)C(F)(F)C(F)(F)C(=O)O
not listed: [3]
inactive: all other assays above

O=c1[nH]cccc1O
not listed: [6] | [19]
inactive: all other assays above

CC(C)OC(=O)COc1ccc(Cl)cc1Cl
active: [12] 68.8 µM
not listed: [3] | [9] | [11] | [19]
inactive: all other assays above

O=C(Cl)c1ccc(Cl)cc1Cl
active: [8] 163 µM | [12] 27.3 µM
not listed: [3] | [9]
inactive: all other assays above

Source: PubChem BioAssay (EPA / NIEHS)
